From PubChem
Lamin A splicing – qHTS Assay for Modulators of Lamin A Splicing; hit rate 0.01% among 200,000; HeLa LMNA splicing GFP/RFP minigene ratio, 48 h; Potency, µM (series often up to 46.1 µM), without a hit: at the top dose ratio change, negative = inhibition, hits mostly inhibitors; active means well fitted inhibition curve with a large enough effect in the signal ratio, with a control signal flat, not every such curve was filed as active; inconclusive means small, poorly fitted or top-dose-only effect, or effect the other way, or a change in a side signal; the % refers to the signal ratio; further: on the % scale 0 is the no-effect control and ±100 the full control effect
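S3 HeLa cells stably expressing lamin A-EGFP splicing minigene plus DsRed2, 600 cells/well, 48 h compound exposure at 37C. Laser-scanning cytometry; analysed as GFP (500-530 nm)/RFP (575-640 nm) total intensity ratio; 0.5% DMSO vehicle.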
ALDH1A1 block – qHTS Assay for Inhibitors of Aldehyde Dehydrogenase 1 (ALDH1A1) | Aldehyde dehydrogenase 1A1 (Homo sapiens), P00352 | Potency, µM (highest dose often 75.3 µM), for inactives: top-dose activity, negative = inhibition, usual class: inhibitors | Purified ALDH1A1, NADH fluorescence, propionaldehyde substrate | hit rate 7.3% among 220,000; active means well fitted inhibition curve with a large enough effect, not every such curve was filed as active; inconclusive means small, poorly fitted or top-dose-only effect, or another doubt; inactive means no such curve, though single readings can be large or run the other way;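 further: plate controls were no enzyme wells and a reference inhibitor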
Target sequence (P00352 whole entry, looked up): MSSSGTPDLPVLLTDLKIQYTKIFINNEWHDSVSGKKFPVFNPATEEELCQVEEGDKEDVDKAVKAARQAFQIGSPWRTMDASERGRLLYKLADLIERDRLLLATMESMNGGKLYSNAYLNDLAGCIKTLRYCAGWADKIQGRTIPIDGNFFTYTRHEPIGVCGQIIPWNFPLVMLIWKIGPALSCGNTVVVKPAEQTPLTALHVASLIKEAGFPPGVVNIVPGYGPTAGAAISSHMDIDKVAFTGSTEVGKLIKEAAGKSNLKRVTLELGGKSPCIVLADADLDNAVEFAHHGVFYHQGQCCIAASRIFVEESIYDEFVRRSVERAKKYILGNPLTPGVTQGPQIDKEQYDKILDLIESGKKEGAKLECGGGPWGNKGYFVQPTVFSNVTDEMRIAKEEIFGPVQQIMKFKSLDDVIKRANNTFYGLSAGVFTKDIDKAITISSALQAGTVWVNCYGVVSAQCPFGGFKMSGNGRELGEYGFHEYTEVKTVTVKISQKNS
HPGD block – qHTS Assay for Inhibitors of HPGD (15-Hydroxyprostaglandin Dehydrogenase); Potency, µM, inactives show at the top dose activity change, negative = inhibition, hits mostly inhibitors; hit rate 4.3% among 150,000; purified HPGD, NADH fluorescence kinetic, PGE2 substrate; 15-hydroxyprostaglandin dehydrogenase [NAD(+)] (Homo sapiens), P15428; active means well fitted inhibition curve with a large enough effect, not every such curve was filed as active; inconclusive means small, poorly fitted or top-dose-only effect, or another doubt; inactive means no such curve, though single readings can be large or run the other way; further: on the % scale 0 is the no-effect control and ±100 the full control effect
Target sequence (P15428 whole entry, looked up): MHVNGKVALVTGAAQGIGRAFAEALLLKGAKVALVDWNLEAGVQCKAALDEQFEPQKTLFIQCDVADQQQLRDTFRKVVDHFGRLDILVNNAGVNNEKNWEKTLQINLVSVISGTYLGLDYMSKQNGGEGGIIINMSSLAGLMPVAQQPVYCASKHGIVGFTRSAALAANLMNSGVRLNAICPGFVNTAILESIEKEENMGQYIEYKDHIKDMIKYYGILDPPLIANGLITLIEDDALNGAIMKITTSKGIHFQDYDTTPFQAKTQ
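NADH formation kinetics: reaction with 30 uM PGE2 and 1 mM NAD+ (final), 20 nM enzyme, Tris-HCl pH 8 with Tween 20, after 15 min compound preincubation at room temperature. Fluorescence change, last versus first of five reads.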
HTT aggregate – qHTS Multiplex Assay to Identify Dual Action Probes in a Cell Model of Huntington: Aggregate Formation (GFP) | PC12 HttQ103-GFP aggregates, Acumen cytometry, 40 h | Potency, µM (top dose mostly 46.1 µM), for inactives: at the highest dose activity change, negative = inhibition, actives largely listed as inhibitors | hit rate 1.1% among 220,000; further: on the % scale 0 is the no-effect control and ±100 the full control effect; nearly all actives have a fitted effect of over 60% in size
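Aggregate formation scored by laser-scanning cytometer (488 excitation, 500–530 emission) in lysed PC12 cells expressing Q103-GFP after 100 nM tebufenozide induction; library tested in dose series, with ATPLite reagent added in the multiplex.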
HTT cytoprotect – qHTS Multiplex Assay to Identify Dual Action Probes in a Cell Model of Huntington: Cytoprotection (ATP); PC12 HTT-Q103 induced, cytoprotection, ATP luminescence, 40 h; Potency, µM (series often up to 56.4 µM), for inactives: cytoprotection (ATP increase), hits mostly activators; hit rate 0.14% among 230,000; further: % of control where 0% means no effect; nearly all actives have a fitted effect of over 45% in size
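Compounds added alongside 100 nM tebufenozide, which induces toxic Q103 huntingtin exon 1-GFP in stable PC12 cells; surviving cells quantified by luminescent ATP measurement. Medium: phenol red-free DMEM, 5% equine and 5% calf serum.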
An asterisk follows results filed as active; [ ] = another dose, or the depositor's remark. Hits are enriched below; roughly 8.8% of the tested compounds scored in any of these assays. Unless noted, the call rests on the fitted dose curve; in most records, active means well fitted curve in the direction sought with a large enough effect; inconclusive means small, poorly fitted or top-dose-only effect, or another doubt; inactive means no such curve, though single readings can be large; an effect the other way counts as inactive or inconclusive. Potency means the concentration at half of the fitted maximal effect.

Results for N#Cc1c(NC(=O)c2cc(-n3cnnc3)ccc2Cl)sc2c1CCCC2 ?
Lamin A splicing: inconclusive; ALDH1A1 block: 12.6µM*; HPGD block: -10.7%; HTT aggregate: -13.3%; HTT cytoprotect: -14.0%[0.074 µM]

Results for CC(=O)NC(c1ccccc1)c1cc([N+](=O)[O-])c2cccnc2c1O (stereo unspecified) ?
Lamin A splicing: inconclusive; ALDH1A1 block: inconclusive; HTT aggregate: 2.82µM*; HTT cytoprotect: -42.3%[10 µM]

Results for COc1cccc(C2C(C)CCC3C(=O)N(C)C(C(C)C)C(=O)N32)c1 (stereo unspecified) ?
ALDH1A1 block: -1.8%[13.5 µM]; HTT cytoprotect: inconclusive

Results for O=C(CCN1CCN(c2ccccc2F)CC1)Nc1ccccc1F ?
Lamin A splicing: 8.7%; ALDH1A1 block: 1.3%; HPGD block: -0.3%; HTT aggregate: 11.1%; HTT cytoprotect: 15.7%[0.074 µM]

Results for O=C(CSc1cccc[n+]1[O-])Nc1cccc(S(=O)(=O)NC2=NCCCCC2)c1 ?
Lamin A splicing: 2.6%[46 µM]; ALDH1A1 block: -3.0%; HTT aggregate: 18.9%; HTT cytoprotect: 8.4%

Results for O=c1cc(-c2ccccc2O)oc2ccc3ccccc3c12 ?
ALDH1A1 block: 3.0%; HPGD block: -1.5%; HTT cytoprotect: -103.7%[1.9 µM]

How did Cc1cc(S(=O)(=O)Nc2cc(C)c(O)c(C)c2)c(C)s1 do in these assays?
Lamin A splicing: -3.8%; ALDH1A1 block: 5.2%; HPGD block: -9.5%; HTT aggregate: inconclusive; HTT cytoprotect: -0.9%

What do the screens show for `CC(C)c1onc(C(=O)Nc2cccc(O)c2)c1[N+](=O)[O-]`?
ALDH1A1 block: 1.5%; HTT aggregate: -14.7%; HTT cytoprotect: -34.1%

How did Cc1cc(S(=O)(=O)N2CCCC2)ccc1OCC(=O)NCc1ccco1 do in these assays?
Lamin A splicing: 8.4%; ALDH1A1 block: 10µM*; HPGD block: inconclusive; HTT aggregate: inconclusive; HTT cytoprotect: 9.1%

How did Cc1ccc(NC(=O)COC(=O)Cn2cnc3c2c(=O)n(C)c(=O)n3C)cc1Cl do in these assays?
ALDH1A1 block: 7.8%; HTT aggregate: 3.2%; HTT cytoprotect: -23.5%

Results for COc1ccccc1N1CC(C)(C)C(=O)N(C(=O)c2ccc(C)cc2)C1=S ?
HTT aggregate: 5.3%[9.22 µM]; HTT cytoprotect: 24.0%[10 µM]

How did CN1CCN(c2ncc3nc(-c4cc(F)cc(F)c4)c(=O)n(Cc4cccs4)c3n2)CC1 do in these assays?
Lamin A splicing: -4.3%; ALDH1A1 block: -14.9%; HTT cytoprotect: -307.6%

Results for Nc1ccc(N=Nc2ccc(-c3ccc(O)cc3)cc2)c2ccc(S(=O)(=O)O)cc12 ?
ALDH1A1 block: 0.6%[13.5 µM]; HPGD block: -7.3%; HTT cytoprotect: -8.5%[10 µM]

How did CC(=O)c1cccc(NC(c2ccc(F)cc2)c2nnc(-c3ccccc3)o2)c1 (stereo unspecified) do in these assays?
Lamin A splicing: -16.5%[46 µM]

How did CCCc1cc(=O)c2ccc(OC/C(C)=N/O)cc2o1 do in these assays?
HTT aggregate: -15.2%[9.22 µM]; HTT cytoprotect: -9.0%[10 µM]

What do the screens show for `CC(C)N(Cc1nc(-c2ccccc2)no1)C(=O)c1ccc(Br)o1`?
Lamin A splicing: -13.7%; ALDH1A1 block: 10µM*; HPGD block: -15.1%; HTT aggregate: 3.7%; HTT cytoprotect: 5.3%[0.074 µM]

What do the screens show for `Cc1ccn(CC(=O)N/N=C/c2cc([N+](=O)[O-])ccc2O)n1`?
Lamin A splicing: inconclusive; ALDH1A1 block: 1.5%; HPGD block: -15.9%; HTT aggregate: 6.31µM*

Results for CCOC(=O)Cc1ccc2sc(-c3ccccc3)nc2c1 ?
Lamin A splicing: -1.9%; ALDH1A1 block: -4.5%; HPGD block: -5.8%; HTT aggregate: 17.7%; HTT cytoprotect: 0.8%[10 µM]

What do the screens show for `CCC(CC)C(=O)OCc1cc(=O)n2nc(C3CC3)sc2n1`?
Lamin A splicing: -12.4%[46 µM]

How did O=C(CCc1ccc(S(=O)(=O)NCc2ccccc2)cc1)NCc1ccco1 do in these assays?
Lamin A splicing: inconclusive; ALDH1A1 block: inconclusive; HPGD block: -14.9%; HTT aggregate: 4.5%

What do the screens show for `COc1ccccc1N1CCN(CC(=O)Nc2ccc(C)c(F)c2)CC1`?
Lamin A splicing: inconclusive; ALDH1A1 block: 14.1µM*; HPGD block: -15.4%; HTT aggregate: inconclusive; HTT cytoprotect: -23.3%

What do the screens show for `O=C(CSc1nnnn1C1CCCC1)Nc1ccc2c(c1)OCO2`?
Lamin A splicing: 7.2%; ALDH1A1 block: 11.2µM*; HPGD block: -1.2%; HTT aggregate: -11.4%; HTT cytoprotect: -4.0%

What do the screens show for `CCc1nnc(NC(=O)CSc2nnc(-c3ccco3)o2)s1`?
ALDH1A1 block: 5.9%; HTT aggregate: -16.1%; HTT cytoprotect: -27.0%

How did Cc1ccc(OCCNS(=O)(=O)c2ccc(N3CCCC3=O)cc2)cc1 do in these assays?
Lamin A splicing: inconclusive; ALDH1A1 block: -3.0%; HPGD block: -6.7%; HTT aggregate: 11.2µM*; HTT cytoprotect: 18.0%[10 µM]

What do the screens show for `Cc1cccc2cc(C(c3nnnn3CC3CCCO3)N3CCCc4ccccc43)c(=O)[nH]c12` (stereo unspecified)?
Lamin A splicing: 11.4%; ALDH1A1 block: 1.12µM*; HPGD block: -6.4%; HTT aggregate: -25.4%; HTT cytoprotect: 1.9%

Results for Cc1ccc2[nH]c3c(c2c1)CN(C(=O)CN1CC(C)OC(C)C1)CC3 (stereo unspecified) ?
Lamin A splicing: -2.9%; ALDH1A1 block: 11.2µM*; HPGD block: -8.9%; HTT aggregate: -14.9%; HTT cytoprotect: 1.8%

Results for N#Cc1c(-c2c(Cl)cccc2Cl)noc1/C=C/Nc1ccc(C(=O)O)cc1 ?
ALDH1A1 block: 3.55µM*; HTT aggregate: -9.7%; HTT cytoprotect: 10.8%

How did COc1ccc(/C=N/c2oc(C)c(C)c2C#N)c(OC)c1 do in these assays?
Lamin A splicing: 6.7%[46 µM]; ALDH1A1 block: 12.6µM*; HTT aggregate: -11.6%[9.22 µM]; HTT cytoprotect: -4.5%[10 µM]

What do the screens show for `Cc1sc2ncnc(SCC(=O)NCC(C)C)c2c1C`?
Lamin A splicing: -3.3%; ALDH1A1 block: -1.7%; HPGD block: 15.8µM*; HTT aggregate: -17.9%; HTT cytoprotect: 8.5%
